Common to all, as to assay: NCI-60 one-dose screen, 48 h (100 = growth as untreated, 0 = no growth, -100 = all killed)
Conditions in all cases: 10 µM unless noted

For assay [1], the system named is HCT-15 colon.
Assay [2] deals with HT29 colon.
Assay [3] concerns SNB-75 CNS.
The test system of assay [4] is SNB-19 CNS.
For assay [5], the system named is U251 CNS.
Assay [6] has as its system PC-3 prostate.
The subject of assay [7] is SK-MEL-5 melanoma.
In assay [8] the test system is UACC-62 melanoma.
Assay [9] deals with LOX IMVI melanoma.
The test system of assay [10] is SK-MEL-28 melanoma.

Drawing on PubChem BioAssay (NCI), this text covers growth for 12 molecules.

The structures appear in SMILES notation. Compounds without any hit were thinned out: in the full panel of roughly 83,000, 20% have a hit.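 Growth was measured after 48 h exposure to one concentration of compound in 96-well plates. Values under 10 count as active.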 Values without a mark were called inactive. Calls of active or inactive are those of the source.

In the case of `COc1ccc(-c2csc(NC(=O)CSc3nc(C)cc(=O)[nH]3)n2)cc1`, the growth in assay [1] is 102%; in assay [2], 107%; in [3] it was 95.9%; in assay [4], 89.3%; in assay [5] it was 102%; in assay [6], 94.9%. The growth in assay [7] was 96.7%; in [8] it was 87.7%; in assay [9] it was 96.3%; in assay [10], 106%.

Consider `Cc1cc(C)n(C(=O)CSc2nc3sc4c(c3c(=O)n2-c2ccccc2)CCCCC4)n1`, for which the growth in assay [1] is 103%; in assay [2], 105%; in assay [3] it was 89.6%; in [4] it was 95.4%; in [5], 97.4%; in [6], 99%. Also, the growth in assay [7] is 93%; in assay [8], 95.6%; in assay [9] it was 98.9%; in [10], 110%.

As for `CCOc1ccccc1NC(=O)CCC(=O)OC`, the growth was 105% in [1]; 89.7% in assay [2]; 75.7% in assay [3]; 111% in [4]; 105% in assay [5]; 93.5% in assay [6]. Also, the growth in [7] was 99.7%; in assay [8], 106%; in [9], 102%; in [10], 101%.

Take `COc1cc2c(c(OC)c1OC)C(=O)CC(c1cccc(C(=O)Nc3ccc(Br)cc3)c1)O2` (stereo not given): the growth in assay [1] is 57.9%; in [2] it was 75%; in assay [3], 51.1%; in [4], 80.2%; in assay [5] it was 83.4%; in assay [6], 5.38% (active). The growth in [7] is 22.3%; in assay [8], 40.9%; in assay [9], 57.9%; in assay [10], 74.5%.

On to `O=C(NS(=O)(=O)c1ccccc1)n1cc(-c2ccncc2)c(-c2cc(O)cc(Cl)c2)n1`, for which the growth is 95.9% in assay [1]; 98.4% in [2]; 82.6% in [3]; 115% in [4]; 104% in [5]; 95% in [6]. The growth in assay [7] is 98.9%; in [8], 39.3%; in assay [9], 92.8%; in assay [10], 67.6%.

Turning to `C=C(C[n+]1ccccc1)[C@@H]1CC[C@]2(C(=O)OC)CC[C@]3(C)[C@H](CC[C@@H]4[C@@]5(C)CCC(=O)C(C)(C)[C@@H]5CC[C@]43C)[C@@H]12`, the growth in assay [1] is 104%; in [2] it was 78%; in assay [3] it was 83.9%; in assay [4] it was 73.8%; in assay [5], 82.8%; in assay [6], 68%. Besides, the growth is 80.2% in assay [7], 51.8% in assay [8], 93.7% in assay [9] and 69% in assay [10].

Take `COc1ccc(NC(=O)CSc2oc(-c3ccccc3)nc2S(=O)(=O)c2ccc(Cl)cc2)c(OC)c1`: the growth in assay [1] is 73.7%; in assay [2], 70.3%; in [3], -1.47% (active); in assay [4], 55.4%; in assay [5], 50.6%; in assay [6], 61%. Moreover, the growth in assay [7] is 66.3%; in assay [8] it was 41.4%; in assay [9], 76.1%; in assay [10], 67.1%.

As for `COc1ccc(NC(=O)c2ccc(NC3=C(c4ccc(Cl)cc4)C(=O)NC3=O)cc2)cc1`, the growth was 75.1% in assay [1]; 66.7% in [2]; 85.7% in assay [3]; 91.8% in assay [4]; 82.3% in [5]; 64.3% in [6]. In addition, the growth in [7] was 80.8%; in [8] it was 81.6%; in assay [9], 87.7%; in [10] it was 101%.

Consider `Cc1ccc(-c2nc(C#N)c(S(=O)(=O)n3nc(C)cc3N)o2)cc1`, for which the growth was 49.2% in assay [1]; 50.1% in [2]; 97.6% in assay [3]; 97.5% in [4]; 95.4% in assay [5]; 85% in assay [6]. For the same molecule, the growth in assay [7] is 90%; in assay [8], 96.1%; in assay [9] it was 56.4%; in [10], 93.8%.

In the case of `COc1ccc(C2CC(=O)Oc3c(OC)c4c(c(OC)c32)OCO4)cc1` (stereo not given), the growth in assay [1] is 87.6%; in [2], 99.4%; in [3], 98.6%; in [4] it was 107%; in assay [5], 99.6%; in assay [6], 106%. The growth is 105% in [7], 91.1% in assay [8], 90.3% in assay [9] and 95.6% in [10].

Turning to `COc1cc(C(=O)c2c(-c3ccccc3)oc3ccccc23)cc(OC)c1O`, the growth in [1] was 32.1%; in assay [2], 109%; in [3], -1.53% (active); in assay [4], 32.8%; in assay [5], 25.6%; in assay [6] it was 43.9%. The growth was 16.4% in assay [7], 35.2% in assay [8], 37.2% in assay [9] and 66% in assay [10].

Take `CC1=C2[C@@H](CC1)[C@]1(C)O[C@@](C(C)C)(C[C@H]1OC(=O)CO)[C@H]2OC(=O)CCCc1ccccc1`: the growth was 65.7% in [1]; 72.1% in [2]; 90.8% in assay [3]; 92.5% in [4]; 74.5% in assay [5]; 26.9% in assay [6]. The growth in assay [7] is 66.8%; in assay [8], 40.2%; in [9] it was 52.3%; in [10], 90.2%.
